This is a sample that favours compounds with a hit; in the whole collection about 10% have one here.
VP16 counter = VP16 counterscreen qHTS for inhibitors of ROR gamma transcriptional activity. Drosophila S2 Gal4-VP16 UAS-luciferase, luminescence, 20 h. Potency, µM (series often up to 53.6 µM), inactives show at the top dose activity, negative = inhibition, most hits filed as inhibitors. 3.5% of 310,000 active;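 note: Gal4-VP16 expression switched on by copper sulfate through the metallothionein promoter; % is set by controls: 0 for no effect and ±100 for the full control effect; nearly all actives have a fitted effect of over 50% in size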
SW480 rereplic = A quantitative high throughput screen for small molecules that induce DNA re-replication in SW480 colon adenocarcinoma cells | Potency, µM (doses to about 46.1 µM), for the others: at the top dose re-replication activation, actives largely listed as activators | SW480 DNA re-replication, Hoechst DNA content imaging, 48 h | 1.8% of 340,000 active; note: % of control where 0% means no effect; nearly all actives have a fitted effect of over 55% in size
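Hoechst fluorescence of nuclei (405 nm excitation, 500-530 nm emission) measured by plate-scanning imager after 48 hr compound exposure at 37 C; re-replication scored as increased number of nuclei with elevated intensity.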
MCF10A rereplic = A quantitative high throughput screen for small molecules that induce DNA re-replication in MCF 10a normal breast cells. MCF 10A DNA re-replication, Hoechst nuclear intensity, 48 h. Potency, µM (doses to about 46.1 µM), inactives show at the top dose activity, positive = re-replication, actives largely listed as activators. 2.9% of 350,000 active. AID 624296, 2012; note: % of control where 0% means no effect; nearly all actives have a fitted effect of over 50% in size
KB-3-1 cytotox = qHTS assay for MDR1-selective chemotherapeutics: Primary screen using the parental adenocarcinoma cell KB-3-1; Potency, µM (top dose mostly 46.1 µM), usual class: cytotoxic; KB-3-1 viability, CellTiter-Glo ATP luminescence, 72 h; 1.4% of 400,000 active; note: % is set by controls: 0 for no effect and ±100 for the full control effect; nearly all actives have a fitted effect of over 60% in size
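Parental KB-3-1 adenocarcinoma cells in phenol-red-free DMEM with 10% FBS were pin-treated with compounds at several concentrations, incubated 72 h at 37 °C, and viability read by CellTiter-Glo luminescence; concentration-effect curves were fitted after normalization.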
RORgamma inh = qHTS for inhibitors of ROR gamma transcriptional activity. Potency, µM (doses to about 53.6 µM), without a hit: top-dose activity change, negative = inhibition, actives largely listed as inhibitors. Nuclear receptor ROR-gamma (Mus musculus), P51450. Drosophila S2 Gal4-RORgamma UAS-luciferase reporter, 20 h. 5.4% of 310,000 active. AID 2551, 2010; note: % is set by controls: 0 for no effect and ±100 for the full control effect; nearly all actives have a fitted effect of over 60% in size
Target sequence (P51450 whole entry, looked up, the tested form may be a part): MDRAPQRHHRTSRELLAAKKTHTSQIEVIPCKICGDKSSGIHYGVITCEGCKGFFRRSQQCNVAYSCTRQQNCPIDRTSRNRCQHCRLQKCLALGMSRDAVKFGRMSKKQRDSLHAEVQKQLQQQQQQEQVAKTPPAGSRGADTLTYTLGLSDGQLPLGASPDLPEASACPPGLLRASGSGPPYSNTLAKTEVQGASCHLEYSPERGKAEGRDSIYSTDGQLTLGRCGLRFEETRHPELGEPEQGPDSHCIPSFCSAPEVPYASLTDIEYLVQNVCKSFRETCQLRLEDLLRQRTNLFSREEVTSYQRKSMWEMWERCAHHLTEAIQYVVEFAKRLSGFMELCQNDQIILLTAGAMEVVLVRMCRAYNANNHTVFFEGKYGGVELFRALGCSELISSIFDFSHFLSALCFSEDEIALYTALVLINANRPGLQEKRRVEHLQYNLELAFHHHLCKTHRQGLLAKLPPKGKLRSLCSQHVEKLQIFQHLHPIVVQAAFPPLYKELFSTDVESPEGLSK
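A Gal4/UAS one-hybrid system in insect cells: metallothionein-promoter Gal4–ROR gamma fusion plus Photinus luciferase reporter. Copper sulfate 700 uM final, 20 hr ambient incubation, luminescent detection after 10 min with reagent.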
KB-V1 MDR tox = qHTS assay for MDR1-selective chemotherapeutics: Primary screen using the drug-selected MDR subline cells KB-V1; Potency, µM (doses to about 46.1 µM), hits mostly cytotoxic; AID 1347076, 2019; KB-V1 MDR cells viability, CellTiter-Glo, 72 h; 3.4% of 400,000 active; note: % is set by controls: 0 for no effect and ±100 for the full control effect; nearly all actives have a fitted effect of over 60% in size
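qHTS viability screen in drug-selected KB-V1 MDR cells: 72 h compound treatment at 37 degrees C, ATP luminescence end point.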
Numbers without * were called inactive; i = inactive; ? = inconclusive; · = no result shown; ! = not confirmed by another sample; [ ] = another dose, or the depositor's remark. Calls come from the whole dose curve; as a rule, active = well fitted curve in the direction sought with a large enough effect; inconclusive = small, poorly fitted or top-dose-only effect, or another doubt; inactive = no such curve, though single readings can be large; an effect the other way counts as inactive or inconclusive. Potency is the fitted concentration of half-maximal effect.

SMILES	VP16 counter	SW480 rereplic	MCF10A rereplic	KB-3-1 cytotox	RORgamma inh	KB-V1 MDR tox
O=c1ccc(=O)[nH][nH]1	20%	·	·	·	6%	·
O=C1C=C2C=CC3C[C@@]2(O1)C1CCCCN31 (stereo partly drawn)	-21%	?	21µM*	·	?	·
CC(C)CC(N)C1(c2ccc(Cl)cc2)CCC1 (stereo not drawn)	-6%	·	·	·	?	·
C[C@H]1COC2=C1C(=O)C(=O)c1c2ccc2c1CCCC2(C)C	-11%	?	18µM*	?	-8%	i
C[C@]12CCC(=O)C=C1CCC1C2CC[C@@]2(C)C1CC[C@]2(C)O (stereo partly drawn)	·	?	15%	i	·	?
C[C@]12CCC3C(C[C@@H](O)[C@H]4C[C@@H](O)CC[C@]34C)C1CC[C@@H]2O (stereo partly drawn)	·	-20%	-43%	i	·	i
CN1CCC2(CC1)CCN(C(=O)Oc1ccccc1)CC2	17%	·	·	·	-7%	·
CC(C)c1oc(=O)cc2c1[C@@H](O)[C@H]1OC(=O)[C@@]3(C)C[C@@H](O)[C@@H](O)[C@@]2(C)C13 (stereo partly drawn)	-18%	?	5.2µM*	8.2µM*	-32%	i
CCCOC(=O)c1ccc(-[n+]2c(-c3ccccc3)cc(-c3ccccc3)cc2-c2ccccc2)cc1	·	17%	?	16µM*	·	i
CC1(O)CCC2C3CCC4=CC(=O)CCC4=C3C=CC21C (stereo not drawn)	·	4%	?	?	·	9.2µM*
C[C@H]1CC2C3CC=C4C[C@@H](O)CC[C@]4(C)C3CC[C@]2(C)[C@H]1O (stereo partly drawn)	·	-4%	?	i	·	18µM*
NC(=O)CF	3%	·	·	·	-4%	·
[O-][Cl+]O	-13%	·	·	·	-11%	·
Oc1ccc2[nH]cc(CCCCN3CC=C(c4ccccc4)CC3)c2c1	16%	1%	-2%	·	19%	·
CC1CCC/C=C/C2CC(O)CC2C(O)/C=C/C(=O)O1 (stereo not drawn)	-11%	0.1µM*	?	?	0%	?
O=C1NC(=O)c2c1c1c3ccccc3n3c1c1c2c2ccccc2n1C1CCC3O1	-11%	·	·	·	-22%	·
c1nc[n]([Sn]([CH]2CCCCC2)([CH]2CCCCC2)[CH]2CCCCC2)n1	22µM*	·	·	·	?	·
CCOP(=O)(OCC)c1nc(-c2cccc3ccccc23)oc1N1CCOCC1	-8%	13%	?	i	-6%	?
CC(C)C1C(c2ccccc2)N(C)C(c2ccccc2)CC1(O)c1ccccc1 (stereo not drawn)	0%	?	5.2µM*	i	-26%	?
CCN(c1ccc(C)cc1C)S(=O)(=O)c1nnc(NC(=O)c2ccco2)s1	3%	?	21µM*	i	?	i
CC(=O)Oc1ccc(Cl)c2cccnc12	0.71µM*	·	·	·	0.56µM*	·
Oc1cc(Cl)cc(Cl)c1Cl	-23%	-39%	?	i	?	i
O=C1C=CC[C@@H]2[C@H]3CCCN4CCC[C@@H](CN12)[C@@H]34	-2%	·	·	·	-13%	·
CC(c1nc2ccccc2c(=O)[nH]1)N(C)CCOc1ccc(Cl)cc1 (stereo not drawn)	?	-2%	13%	i	7.1µM*	?
C[C@@H]1CC[C@H]2[C@H](C)[C@H]3CC[C@@]4(O)[C@@H]5CC(=O)[C@H]6CC(=O)CC[C@]6(C)[C@H]5C[C@H]4[C@@H]3CN2C1	-3%	·	·	·	-1%	·
SMILES	VP16 counter	SW480 rereplic	MCF10A rereplic	KB-3-1 cytotox	RORgamma inh	KB-V1 MDR tox
COc1ccc(C(CNC(=O)Cc2ccc(Cl)c(Cl)c2)N2CCCCC2)cc1 (stereo not drawn)	-6%	11%	?	·	-12%	·
COC(=O)C1=C(c2ccc(-c3ccccc3)c(F)c2)C[C@@H]2CC[C@H]1N2C(=O)NC1Cc2ccccc2C1	·	3.7µM*	-44%	?	·	i
CC12CC[C@H]3[C@@H](CCC4(O)C[C@H](O)CCC34/C=N/NC(=O)c3ccccc3[N+](=O)[O-])C1(O)CCC2C1=CC(=O)OC1 (stereo partly drawn)	0%	7%	16µM*	9.2µM*	22%	?
CN1CCN(Cc2ccccc2Sc2ccccc2)CC1	-2%	?	?	i	-6%	21µM*
CCC#N	0%	·	·	·	20%	·
O=C(/C=C/c1ccc(Cl)cc1)NC(=S)N1C[C@H]2C[C@H](C1)c1cccc(=O)n1C2	-3%	-3%	2%	i	13µM*	?
CC[C@]12C=CCN3CC[C@@]4(c5ccc(OC)cc5N(C)[C@H]4[C@@](O)(C(=O)OC)[C@@H]1OC(C)=O)C32 (stereo partly drawn)	-6%	·	·	·	32%	·
CC1=C2CCC3C4CCC(=O)[C@@]4(C)CCC3[C@]2(C)CCC1=O (stereo partly drawn)	6%	·	·	·	4%	·
COC1=CC(=O)O[C@H](/C=C/c2ccc3c(c2)OCO3)C1	-13%	·	·	·	2%	·
Cc1c(O)c(=O)ccn1C	-6%	-14%	?	i	-6%	i
CCOC(=O)C1C(C=C(C)C)C1(C)C (stereo not drawn)	6%	·	·	·	2%	·
CCn1ccnc1CN1CCCC(C(=O)c2cc(F)ccc2OC)C1 (stereo not drawn)	16µM*	-10%	-3%	i	2µM*	i
C=Cc1cc(OC)c2c(c1)c(=O)oc1c2cc(OC)c2c(O)ccc(C3OC(C)C(O)C(C)(O)C3O)c21 (stereo not drawn)	·	8.2µM*	3.7µM*	?	·	18µM*
